Screening data from PubChem BioAssay.
Shown is part of a subset that was picked to be rich in hits.
Dicer processing: human Dicer pre-microRNA cleavage inhibition; Q9UPY3; cat-ELCCA pre-miR-21 Dicer processing, chemiluminescence; active compounds read high; z-score at 25 µM; 47,000 compounds, 6% hits; AID 1347074; in the data active = z-score above about 3, passing the limit was not always enough;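 also: higher signal means more uncleaved substrate so more Dicer inhibition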
Target sequence (Q9UPY3 whole entry, looked up): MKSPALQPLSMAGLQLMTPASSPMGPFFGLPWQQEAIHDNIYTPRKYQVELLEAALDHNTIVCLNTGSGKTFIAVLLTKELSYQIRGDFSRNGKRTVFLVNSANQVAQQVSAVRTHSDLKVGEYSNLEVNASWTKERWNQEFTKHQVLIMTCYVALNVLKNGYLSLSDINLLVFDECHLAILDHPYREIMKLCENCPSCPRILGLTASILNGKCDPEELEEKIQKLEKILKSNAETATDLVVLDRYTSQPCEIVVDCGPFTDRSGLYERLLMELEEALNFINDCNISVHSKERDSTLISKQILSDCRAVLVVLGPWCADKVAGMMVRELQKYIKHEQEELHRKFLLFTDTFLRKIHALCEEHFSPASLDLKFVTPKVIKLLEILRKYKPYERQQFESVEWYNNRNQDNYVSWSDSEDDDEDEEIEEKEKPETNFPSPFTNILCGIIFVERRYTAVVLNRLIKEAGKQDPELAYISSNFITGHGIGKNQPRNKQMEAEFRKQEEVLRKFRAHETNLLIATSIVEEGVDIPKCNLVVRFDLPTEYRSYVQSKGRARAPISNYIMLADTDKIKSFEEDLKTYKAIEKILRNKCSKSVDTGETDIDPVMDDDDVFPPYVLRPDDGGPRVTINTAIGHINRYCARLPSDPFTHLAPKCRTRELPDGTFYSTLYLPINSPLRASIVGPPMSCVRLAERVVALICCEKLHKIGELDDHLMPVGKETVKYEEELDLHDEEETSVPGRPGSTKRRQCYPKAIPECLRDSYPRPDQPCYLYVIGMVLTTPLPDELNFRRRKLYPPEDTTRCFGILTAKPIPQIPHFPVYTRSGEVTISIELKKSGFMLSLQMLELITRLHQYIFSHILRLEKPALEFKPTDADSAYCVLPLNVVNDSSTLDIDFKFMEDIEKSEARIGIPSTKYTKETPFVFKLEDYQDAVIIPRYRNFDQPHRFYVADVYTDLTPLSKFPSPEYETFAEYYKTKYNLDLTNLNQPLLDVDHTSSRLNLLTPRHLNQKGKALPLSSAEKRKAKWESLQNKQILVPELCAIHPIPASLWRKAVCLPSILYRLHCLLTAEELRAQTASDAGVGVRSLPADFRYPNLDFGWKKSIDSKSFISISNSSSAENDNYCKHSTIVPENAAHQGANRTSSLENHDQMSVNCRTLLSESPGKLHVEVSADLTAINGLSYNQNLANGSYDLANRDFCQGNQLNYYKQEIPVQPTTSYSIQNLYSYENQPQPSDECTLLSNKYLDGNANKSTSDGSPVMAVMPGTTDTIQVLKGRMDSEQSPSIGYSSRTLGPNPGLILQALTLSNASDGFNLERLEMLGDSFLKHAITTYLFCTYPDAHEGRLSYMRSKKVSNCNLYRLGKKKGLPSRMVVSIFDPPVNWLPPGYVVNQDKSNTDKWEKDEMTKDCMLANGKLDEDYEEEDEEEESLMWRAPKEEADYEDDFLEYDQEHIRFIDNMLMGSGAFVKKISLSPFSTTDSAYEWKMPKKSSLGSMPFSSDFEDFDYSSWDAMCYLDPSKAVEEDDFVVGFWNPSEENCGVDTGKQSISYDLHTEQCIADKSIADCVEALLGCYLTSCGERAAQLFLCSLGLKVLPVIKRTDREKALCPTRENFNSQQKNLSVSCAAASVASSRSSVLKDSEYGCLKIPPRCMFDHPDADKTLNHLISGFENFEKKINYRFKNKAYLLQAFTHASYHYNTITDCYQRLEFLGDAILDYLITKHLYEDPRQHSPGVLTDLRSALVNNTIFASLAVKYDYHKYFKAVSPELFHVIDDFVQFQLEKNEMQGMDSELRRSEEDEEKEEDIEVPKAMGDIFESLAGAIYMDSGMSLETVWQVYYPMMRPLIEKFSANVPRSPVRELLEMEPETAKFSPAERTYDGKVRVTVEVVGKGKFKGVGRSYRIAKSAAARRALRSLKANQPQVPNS
Hits are given with their value; – = inactive.

SMILES	Dicer processing
NCCc1nnc(SCc2ccccc2Cl)o1	–
Cc1ccccc1-c1nc2c3c4c(sc3ncn2n1)C(C)(C)NC(C)(C)C4	–
C=CCOc1ccc(/C(O)=C2/C(=O)C(=O)N(CCCOC)C23C(=O)N(C)c2ccccc23)cc1C (configuration not stated)	–
CCn1ccnc1C(O)c1ccc(OC)c(OC)c1 (configuration not stated)	–
Cc1ccn2cc(-c3ccccc3)cc2c1	–
O=C1N=C(c2ccccc2)C(c2ccccc2)N1 (configuration not stated)	–
Nc1nc2ccc(Oc3ccc4nc(N)sc4c3)cc2s1	3.7
Cc1nc2ccc(Br)cc2c(-c2ccccc2)c1C(=O)O	–
Nc1nc(N2CCOCC2)ncc1S(=O)(=O)c1ccc(Cl)cc1	3.9
COc1ccc(CNc2ncc(-c3ccc(Br)cc3)n2C)cc1OC	–
COc1ccc(Br)cc1C1CC(=O)c2c(ccc3ccccc23)N1 (configuration not stated)	3.3
CCc1ccnc(NC(=O)NS(=O)(=O)c2ccc(C)cc2)c1	5.1
O=C(NCC1CCCO1)c1ccc(COc2ccc(F)cc2)o1 (configuration not stated)	–
O=C(Nc1cccc(Cl)c1)c1nn2c(C(F)(F)F)cc(-c3ccco3)nc2c1Cl	3.98
CCNC(=O)C(NC(=O)OC(C)(C)C)C(C)OCc1ccccc1 (configuration not stated)	4.7
CC1=CC(C)(C)N(C(=O)CSc2nccc(C)n2)c2ccc(C)cc21	–
O=C(CC1Sc2ccccc2NC1=O)Nc1ccc(Cl)cc1 (configuration not stated)	–
O=C(O)C1CC(=O)N(Cc2ccco2)C1 (configuration not stated)	–
O=C(Nc1cccc2nsnc12)c1cccs1	–
O=C1CC(NCc2ccc(Cl)cc2)C(=O)N1c1ccc(Br)cc1 (configuration not stated)	–
CC(C)(C)NC(=S)NN1C2CSC1CS2	–
CC(=O)/C(N=Nc1c(F)cccc1F)=C(\C)O	3.4
CC(C)C[C@H](NC(=O)c1ccc(Cl)cc1Cl)C(=O)O	–
CCc1ccccc1NCN1C(=O)c2ccccc2C1=O	3.43
CN1CCN(C(=O)c2cnn3c(C(F)(F)F)cc(-c4ccco4)nc23)CC1	–
SMILES	Dicer processing
CCOC(=O)c1cc(C#N)c(Oc2ccc(Cl)cc2)nc1C(F)(F)F	–
c1csc(CNc2nc3ccccc3n2CCN2CCCCC2)c1	–
N#Cc1c(OCC(F)(F)F)ccc(S(=O)(=O)Oc2ccc([N+](=O)[O-])cc2)c1OCC(F)(F)F	–
Cc1cccc(-c2nc(N)nc(N)n2)c1	–
N#CC(=C1SCCS1)S(=O)(=O)c1ccc(Cl)cc1	–
CCSCCOC(=O)C1=C(C)NC2=C(C(=O)CC(C)(C)C2)C1c1ccccc1Br (configuration not stated)	–
CCOC(=O)Cn1cc(Br)c(=O)[nH]c1=O	–
CC1(C)CC(=O)C2=C(C1)Nc1ccc3ccccc3c1C2c1ccc(F)cc1 (configuration not stated)	–
CN(C)CCCN1c2ccccc2CCc2ccc(Cl)cc21	–
Cn1c(N)c(C(C[N+](=O)[O-])c2ccc(Cl)cc2Cl)c(=O)n(C)c1=O (configuration not stated)	3.43
C#CC(CC)(CC)NC(=O)/C=C\C(=O)O	–
CCOC(=O)NC(Nc1ccccc1)(C(=O)OCC)C(F)(F)F (configuration not stated)	–
COC(=O)C1=C(C)N=c2s/c(=C/c3ccc4c(c3)OCO4)c(=O)n2C1c1ccccc1 (configuration not stated)	–
Cc1cc(Oc2cc(C)c(Cl)c(C)c2)c2ccccc2n1	–
O=C(O)CSc1nc2ccccc2s1	–
Cn1c2c(c(=O)[nH]c1=O)C(c1ccc(Cl)cc1)C1=C(N2)c2ccccc2C1=O (configuration not stated)	–
COc1ccccc1C1Oc2ccccc2C2CC(c3cccnc3)=NN21 (configuration not stated)	–
CC(C)NC(=O)n1nccc1-c1ccc([N+](=O)[O-])cc1Cl	–
O=C(NCCCn1ccnc1)c1cc2n(n1)C(C(F)(F)F)CC(c1ccc(Cl)cc1)N2 (configuration not stated)	–
CC(=O)c1c(C)nc(-c2ccc(Cl)cc2)nc1SCc1ccccc1	–
CCCCOc1ccc(-c2nnc(N)s2)cc1	–
COc1ccc2c(c1)c(C(=O)CN(C)C)c(C)n2C	4.71
CCOC(=O)c1nnc2cc(-c3cccs3)sc2n1	–
Cc1ccc(F)cc1S(=O)(=O)Nc1ccc2c(c1)OCC1CCCN21 (configuration not stated)	6.51
Cc1ccc(-c2nc3cc(NCc4ccc5c(c4)OCO5)ccc3o2)cc1	7.99
SMILES	Dicer processing
CCOCCOC(=O)C(C)Oc1ccc2c(=O)c(-c3ccc(Cl)cc3)coc2c1 (configuration not stated)	–
CC1=CC(C)(C)N(C(=O)Nc2cccc(Cl)c2)c2ccccc21	–
COc1cccc(-c2nc(-c3ccccc3)no2)c1OC	–
NC(N)=Nc1nc(-c2ccc([N+](=O)[O-])cc2)cs1	–
Nc1nonc1-c1nc2ccccc2n1Cc1ccccc1Cl	–
CC1=NN(c2ccccc2)C(=O)/C1=C1/SC(C(=O)c2cccs2)=NN1c1ccccc1	–
Cn1cnc(-c2ccccc2NS(=O)(=O)c2ccc(Cl)cc2)n1	–
COc1ccc(C2Nc3ccccc3-c3cc(C)nn32)cc1 (configuration not stated)	–
O=C(O)c1ccccc1C(=O)c1ccc(F)cc1	3.13
O=C(/C=C/Sc1nc2ccccc2s1)c1ccccc1	–
NC(=O)c1oc2ccccc2c1NC(=O)c1cccc(Br)c1	–
CC1CCC2C(=O)N(c3ccc(Cl)cc3)C(=O)C2C1 (configuration not stated)	–
CCCCNC(=O)Cn1nc(C(F)(F)F)c2c1CCC2	–
O=C(Oc1cccc2cccnc12)c1cccs1	–
Nc1ccc(Sc2nc3ccccc3s2)cc1	5.2
CCCCCOC(=O)CSc1nnc(-c2ccc(C)cc2)o1	–
Cc1cc(C)n(CC(=O)Nc2cccc(Cl)c2)c(=O)c1C#N	–
O=C(O)c1ccc2nsnc2c1	–
CCOC(=O)c1c(NC(=O)CNC(C)(C)C)sc2c1CCCCC2	–
Clc1ccccc1-c1nnc2sc(/C=C/c3ccccc3)nn12	–
Cc1oc(C(C)(C)C)cc1-c1cc(N)n(C)n1	–
